# According to PubChem BioAssay (NCATS):
# Records with an inconclusive call do not appear. Active and inactive are the calls of the source. Calls follow the shape of the dose curve; as a rule, active = well fitted inhibition curve with a large enough effect; inconclusive = small, poorly fitted or top-dose-only effect; inactive = no such curve, though single readings can be large or run the other way.
# Assay: qHTS Screen of the MIPE 4.0 Collection Against Ewings Sarcoma (EW8) (AID 1259255); also: nearly all actives have a fitted effect of over 35% in size
# Details: EW8 Ewing sarcoma viability, CellTiter-Glo, 48 h; series mostly up to 45.8 µM
# Outline: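 Log-phase cells in RPMI with 5% FBS attached for 4 h, then received compounds as a titration for 48 h at 37C, 5% CO2. Viability was read by CellTiter-Glo luminescence and normalized to DMSO and no-cell wells.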
# Potency is read from the fitted curve at half-maximal effect.
row,SMILES,Potency
1,O=C(c1ccc(F)c(F)c1Nc1ccc(I)cc1F)N1CC(O)([C@H]2CCCCN2)C1,23.5 µM (active)
2,CC(C)(F)C[C@H](N[C@@H](c1ccc(-c2ccc(S(C)(=O)=O)cc2)cc1)C(F)(F)F)C(=O)NC1(C#N)CC1,16.6 µM (active)
3,O[C@@H](COc1cccc2ncccc12)CN1CCN(C2c3ccccc3[C@@H]3[C@H](c4ccccc42)C3(F)F)CC1 (stereo not given in full),23.5 µM (active)
4,COc1cc(C=CC(=O)O)ccc1O,inactive
5,CNc1nc(Nc2ccc(C(=O)N3CCOCC3)cc2OC)ncc1Cl,inactive
6,CCCCC[C@H](O)C=C[C@H]1[C@H](O)CC(=O)[C@H]1CCCCCCC(=O)O,inactive
7,CC(C)[C@H](O)C(=O)N[C@@H](C)C(=O)N[C@@H]1C(=O)N(C)CCc2ccccc21,inactive
8,Clc1ccc(C2(c3ccc(-c4cn[nH]c4)cc3)CCNCC2)cc1,23.5 µM (active)
9,C[C@H](CCC(=O)O)[C@H]1CC[C@H]2[C@H]3[C@@H](CC[C@]12C)[C@@]1(C)CC[C@@H](O)C[C@H]1C[C@@H]3O,18.7 µM (active)
10,Fc1ccc(C(c2ccc(F)cc2)N2CCN(CC=Cc3ccccc3)CC2)cc1,16.6 µM (active)
11,CN[C@H]1[C@@H](O[C@@H]2[C@H](O[C@@H]3[C@@H](O)[C@@H](O)[C@@H](N=C(N)N)[C@@H](O)[C@@H]3N=C(N)N)O[C@H](C)[C@@]2(O)C=O)O[C@@H](CO)[C@@H](O)[C@H]1O,inactive
12,C[C@@H]1CC=CC=CC=CC=C[C@@H](O[C@@H]2O[C@H](C)[C@@H](O)[C@H](N)[C@H]2O)C[C@@H]2O[C@](O)(C[C@@H](O)C[C@@H]3O[C@@H]3C=CC(=O)O1)C[C@H](O)[C@@H]2C(=O)O,11.8 µM (active)
13,CN(C)c1nc(Cc2ccc(NC(=O)c3ccc(C(F)(F)F)cc3)cc2)nc(N(C)C)c1CC(=O)O,inactive
14,CCC(c1ccc(O)cc1)C(CC)c1ccc(O)cc1 (stereo not given),1.87 µM (active)
15,Cc1cc(OCCCS(C)(=O)=O)cc(C)c1-c1cccc(COc2ccc3c(c2)OC[C@H]3CC(=O)O)c1,20.9 µM (active)
16,CCC(=O)NCC[C@@H]1CCc2ccc3c(c21)CCO3,inactive
17,CN1CCN(c2cccc(Nc3nc4c(-c5ccc(S(C)(=O)=O)cc5)cccn4n3)c2)CC1,5.9 µM (active)
18,CN1CC(=O)NC1=NC(=O)Nc1cccc(Cl)c1,inactive

row,SMILES,Potency
1,Cc1ccccc1C(C(=O)NC1CCCCC1)N(C(=O)CNc1ccc(C#N)cc1)c1cccc(F)c1 (stereo not given),inactive
2,CCOC(=O)N1c2ccc(C(F)(F)F)cc2[C@@H](N(Cc2cc(C(F)(F)F)cc(C(F)(F)F)c2)C(=O)OC)C[C@H]1CC,20.9 µM (active)
3,CNC1CCC(N(Cc2cccc(-c3ccncc3)c2)C(=O)c2sc3ccccc3c2Cl)CC1 (stereo not given),23.5 µM (active)
4,CCN1CCN(c2ccc(Nc3cc(N(C)C(=O)Nc4c(Cl)c(OC)cc(OC)c4Cl)ncn3)cc2)CC1,inactive
5,COc1ccc2ccc(=O)oc2c1CC=C(C)C,7.43 µM (active)
6,CCCCCOC(=O)Nc1nc(=O)n([C@@H]2O[C@H](C)[C@@H](O)C2O)cc1F (stereo not given in full),inactive
7,Nc1nc(Cl)nc2c1ncn2[C@@H]1O[C@H](CO)[C@@H](O)[C@H]1F,inactive
8,CC1(C)OC2CC3C4CC(F)C5=CC(=O)C=CC5(C)C4C(O)CC3(C)[C@]2(C(=O)CO)O1 (stereo not given in full),inactive
9,C[C@@]1(C(=O)Nc2ccc(F)nc2)CCCN1c1nc(Nc2cc(C3CC3)[nH]n2)c2cccn2n1,1.05 µM (active)
10,CN(C)c1ccccc1CN1CCCN(Cc2ccccc2N(C)C)C1c1ccncc1,18.7 µM (active)
11,O=[N+]([O-])c1ccc(Nc2ccccc2-c2ccccc2)c2nonc12,inactive
12,O=C1C(c2c(O)[nH]c3ccccc23)=Nc2ccccc21,26.4 µM (active)
13,Cc1csc(-c2nnc(Nc3ccc(Oc4ncccc4-c4ccnc(N)n4)cc3)c3ccccc23)c1,0.0059 µM (active)
14,COC(=O)[C@H](c1ccccc1Cl)N1CCc2sccc2C1,inactive
15,CCC[C@@H](NC(=O)[C@@H]1[C@H]2CCC[C@@H]2CN1C(=O)[C@@H](NC(=O)[C@@H](NC(=O)c1cnccn1)C1CCCCC1)C(C)(C)C)C(=O)C(=O)NC1CC1,16.6 µM (active)
16,CC1=C(C(=O)Nc2cc3cn[nH]c3cc2F)C(c2ccc(C(F)(F)F)cc2)CC(=O)N1 (stereo not given),inactive
17,O=C(O)c1nc(=O)[nH]c(=O)[nH]1,inactive
